According to PubChem BioAssay (NCI):
The panel holds about 79,000 compounds, 15% with a hit somewhere; the sample as a whole holds those more often. Active and inactive are the calls of the source. No stated cut-off is given here; in the data, active means growth inhibition above about 70%; inactive means the rest.

Assay: NCI Yeast Anticancer Drug Screen. Data for the bub3 strain (AID 167)
Conditions: S. cerevisiae bub3 mutant strain, at 50.0 µM, stronger effect = higher value
Method in brief: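 Compounds were applied to a genetically altered yeast strain carrying a cell-cycle control defect. Growth inhibition was scored against vehicle-treated controls.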

| Structure (SMILES) | growth inhibition |
| --- | --- |
| CO/N=C1/c2sccc2[C@H](NC(=O)C(Cc2ccccc2)NC(=O)OC(C)(C)C)[C@@H]1O (some centres not stated) | -2.35% (inactive) |
| CC(C)(C)OC(=O)CNC(=O)C(CSC(c1ccccc1)(c1ccccc1)c1ccccc1)N1C(=O)c2ccccc2C1=O (configuration not stated) | 73.6% (active) |
| CCCC(=O)/C=C\c1ccccc1 | 3.2% (inactive) |
| O=C(CCC(=O)Nc1ccc(Cl)cc1)CC(=O)c1ccc2ccccc2c1 | -31.1% (inactive) |
| CN(C)Cc1cc(C(C)(C)C)ccc1-c1ccc(C(C)(C)C)cc1CN(C)C | -31.2% (inactive) |
| COc1ccc(C(=O)CCl)c(O)c1OC | 5.7% (inactive) |
| O=CN/C=C/c1ccccc1O | 12.1% (inactive) |
| Cc1ccc(C)c(NC(=O)Oc2cc(C)c(Cl)cc2C(C)C)c1 | 98.5% (active) |
| Cc1nc(C(Cl)(Cl)Cl)nc(C(Cl)(Cl)Cl)n1 | 18.4% (inactive) |
| CC(=O)NC(CCCN(Cc1ccccc1)C(=O)NCCCl)C(=O)NCc1ccccc1 (configuration not stated) | -33.7% (inactive) |
| CC1c2c(cc(=O)n(C)c2O)C(=O)N1Cc1ccccc1 (configuration not stated) | 2.45% (inactive) |
| O=C1CCCC1CN1CCCCC1 (configuration not stated) | 22.1% (inactive) |
| CC1=CC(=O)C(=CN2C(=O)/C(=C\c3cccnc3)NC2=S)C(=O)O1 | -3.7% (inactive) |
| Cc1cnc(NCCCCNc2ncc(C)c(-c3ccccc3O)n2)nc1-c1ccccc1O | -3.65% (inactive) |
| Cc1nc(C)c(C(=O)NNC(=O)C[n+]2ccccc2)cc1C(=O)NNC(=O)C[n+]1ccccc1 | -12.4% (inactive) |
| O=C(O)c1ccccc1C(=O)c1ccc(F)c2ccccc12 | 3.75% (inactive) |
| O=C1c2ccccc2C(=Cc2cccnc2)c2ccccc21 | 55.1% (inactive) |
| CC(=O)Nc1ccc(S(=O)(=O)NCCC(=O)O)cc1 | 4.45% (inactive) |
| CC(C(=O)c1ccc(Cl)cc1)C1=NC2NN(c3ccccc3)C(=O)C2=C1C(C)C(=O)c1ccc(Cl)cc1 (configuration not stated) | 1.8% (inactive) |
| Clc1ccc(N=C2CCCCC2)cc1 | -18.2% (inactive) |
| Nc1ncnc2nc(I)[nH]c12 | 26.7% (inactive) |
| O=C(OC1CCC(c2ccccc2)C1)c1cc([N+](=O)[O-])cc([N+](=O)[O-])c1 (configuration not stated) | 44.3% (inactive) |

Assay: NCI Yeast Anticancer Drug Screen. Data for the mlh1 rad18 strain (AID 175)
Conditions: S. cerevisiae mlh1 rad18 strain growth inhibition; at 50.0 µM; stronger effect = higher value
Method in brief: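 Test agents were incubated with a yeast strain of defined genotype (DNA damage repair defect). Inhibition of growth was derived by comparison with vehicle-exposed cultures.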

| Structure (SMILES) | growth inhibition |
| --- | --- |
| C/C=N\N1C(=O)c2ccccc2C1=O | 14.8% (inactive) |
| [Cl][Ce]([Cl])[Cl] | 15.6% (inactive) |
| CCCCN(CCCC)CCCCCCCCCCCO | 27.6% (inactive) |
| CCCCCCCCCCCCCCCCCCCOc1ccc(OCCCCCCCCCC)cc1 | 7.15% (inactive) |
| Cc1ccc(NC(=O)CSc2nnc(Cc3ccccc3)o2)c(C)c1 | -54.9% (inactive) |
| CCN(CC)CCNc1ccccc1 | 14.7% (inactive) |
| Cc1ccc(N=Nc2ccc([N+](=O)[O-])cc2)c([N+](=O)[O-])c1 | -12.6% (inactive) |
| C/C(=C\c1ccc(F)cc1)C(=O)O | 13.8% (inactive) |
| COc1ccc(-c2cc(-c3ccc(OC)cc3)cc(-c3ccc(OC)cc3)c2)cc1 | -16.6% (inactive) |
| CCOC(=O)C12CCCC1(O)N(NC(=O)c1ccccc1)C(C)=C2C(=O)OC (configuration not stated) | -10.2% (inactive) |
| NCCNCCCCCCCCCCCCOS(=O)(=O)O | -11.4% (inactive) |
| COc1ccc(CNc2cnc3cc(N)ccc3n2)cc1OC | -16.4% (inactive) |
| COc1ccc(/C(=C/n2ccnc2)C(O)c2ccc(OC)c(OC)c2)cc1OC (configuration not stated) | -11.3% (inactive) |
| CC(C)(c1ccccc1)C(C)(C)c1nc(-c2ccccc2)cc(-c2ccccc2)n1 | -11.8% (inactive) |
| Cc1cccc([B-]23OCC[N+]2(CNC(=O)c2ccccc2O)CCO3)c1 (configuration not stated) | -16.8% (inactive) |
| O=c1[nH]c2ccccc2c(O)c1O | -5.35% (inactive) |
| N#Cc1cc2c3ccccc3ncc2c2ccccc12 | -6% (inactive) |
| OCC1SC(O)C(O)C(O)C1O (configuration not stated) | 19.6% (inactive) |
| CO/N=C1/c2sccc2[C@H](NC(=O)C(Cc2ccccc2)NC(=O)OC(C)(C)C)[C@@H]1O (some centres not stated) | 13.7% (inactive) |
| CC(C)(C)OC(=O)CNC(=O)C(CSC(c1ccccc1)(c1ccccc1)c1ccccc1)N1C(=O)c2ccccc2C1=O (configuration not stated) | 49.5% (inactive) |

| Structure (SMILES) | growth inhibition |
| --- | --- |
| CCCC(=O)/C=C\c1ccccc1 | -10.7% (inactive) |
| O=C(CCC(=O)Nc1ccc(Cl)cc1)CC(=O)c1ccc2ccccc2c1 | -29.9% (inactive) |
| CN(C)Cc1cc(C(C)(C)C)ccc1-c1ccc(C(C)(C)C)cc1CN(C)C | -30.9% (inactive) |
| COc1ccc(C(=O)CCl)c(O)c1OC | 11.8% (inactive) |
| O=CN/C=C/c1ccccc1O | -4.6% (inactive) |
| Cc1ccc(C)c(NC(=O)Oc2cc(C)c(Cl)cc2C(C)C)c1 | 98.8% (active) |
| Cc1nc(C(Cl)(Cl)Cl)nc(C(Cl)(Cl)Cl)n1 | 20.4% (inactive) |
| CC(=O)NC(CCCN(Cc1ccccc1)C(=O)NCCCl)C(=O)NCc1ccccc1 (configuration not stated) | -18.6% (inactive) |
| CC1c2c(cc(=O)n(C)c2O)C(=O)N1Cc1ccccc1 (configuration not stated) | -9.4% (inactive) |
| O=C1CCCC1CN1CCCCC1 (configuration not stated) | -7.25% (inactive) |
| CC1=CC(=O)C(=CN2C(=O)/C(=C\c3cccnc3)NC2=S)C(=O)O1 | -21.9% (inactive) |
| Cc1cnc(NCCCCNc2ncc(C)c(-c3ccccc3O)n2)nc1-c1ccccc1O | 4.8% (inactive) |
| Cc1nc(C)c(C(=O)NNC(=O)C[n+]2ccccc2)cc1C(=O)NNC(=O)C[n+]1ccccc1 | -25.1% (inactive) |
| O=C(O)c1ccccc1C(=O)c1ccc(F)c2ccccc12 | 10.7% (inactive) |
| O=C1c2ccccc2C(=Cc2cccnc2)c2ccccc21 | 40.7% (inactive) |
| CC(=O)Nc1ccc(S(=O)(=O)NCCC(=O)O)cc1 | 21.8% (inactive) |
| CC(C(=O)c1ccc(Cl)cc1)C1=NC2NN(c3ccccc3)C(=O)C2=C1C(C)C(=O)c1ccc(Cl)cc1 (configuration not stated) | 3.25% (inactive) |
| Clc1ccc(N=C2CCCCC2)cc1 | 1.9% (inactive) |
| Nc1ncnc2nc(I)[nH]c12 | 7.3% (inactive) |
| O=C(OC1CCC(c2ccccc2)C1)c1cc([N+](=O)[O-])cc([N+](=O)[O-])c1 (configuration not stated) | 58.1% (inactive) |
